# Reference: the supplement of paper PMC8975748
# Structures can show the parent of a compound that is named as a salt. ± gives the standard deviation of the averaged measurements.
# Legend:
# [1] = tested on: Saccharomyces cerevisiae BY4741 SeMeCo community; test: z-score of prototroph abundance vs DMSO median; higher = larger share of this subpopulation than in DMSO controls; details: 10 µM; 24 h; SM minimal medium; subpopulation (auxotrophy): Prototroph
# Method in brief: (§1)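 Cells of a Saccharomyces cerevisiae BY4741 community, carrying four plasmids that each restored one auxotrophy and encoded a distinct fluorescent protein, were pre-grown overnight to OD600 1.0 and diluted to 0.3. A 70 µl volume was added to 384-well plates acoustically predosed with library drugs (10 µM final) and grown 24 h in minimal SM medium. After paraformaldehyde fixation, automated confocal microscopy was used, with single-auxotroph fluorescent strains for thresholds and autofluorescence correction. The abundance of each subpopulation was scored as a z-score against the vehicle-well median.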
# [2] = tested on: Saccharomyces cerevisiae BY4741 SeMeCo community; test: z-score of subpopulation abundance vs DMSO median, subpopulation auxotrophic for L; higher = larger share of this subpopulation than in DMSO controls; details: 10 µM; 24 h; SM minimal medium; subpopulation (auxotrophy): L
# Method in brief: as §1
# [3] = tested on: Saccharomyces cerevisiae BY4741 SeMeCo community; test: z-score of subpopulation abundance vs DMSO median, subpopulation auxotrophic for U; higher = larger share of this subpopulation than in DMSO controls; details: 10 µM; 24 h; SM minimal medium; subpopulation (auxotrophy): U
# Method in brief: as §1
# [4] = tested on: Saccharomyces cerevisiae BY4741 SeMeCo community; test: z-score of subpopulation abundance vs DMSO median, subpopulation auxotrophic for H; higher = larger share of this subpopulation than in DMSO controls; details: 10 µM; 24 h; SM minimal medium; subpopulation (auxotrophy): H
# Method in brief: as §1
# [5] = tested on: Saccharomyces cerevisiae BY4741 SeMeCo community; test: z-score of subpopulation abundance vs DMSO median, subpopulation auxotrophic for LU; higher = larger share of this subpopulation than in DMSO controls; details: 10 µM; 24 h; SM minimal medium; subpopulation (auxotrophy): LU
# Method in brief: as §1
# [6] = tested on: Saccharomyces cerevisiae BY4741 SeMeCo community; test: z-score of subpopulation abundance vs DMSO median, subpopulation auxotrophic for LM; higher = larger share of this subpopulation than in DMSO controls; details: 10 µM; 24 h; SM minimal medium; subpopulation (auxotrophy): LM
# Method in brief: as §1
# [7] = tested on: Saccharomyces cerevisiae BY4741 SeMeCo community; test: z-score of subpopulation abundance vs DMSO median, subpopulation auxotrophic for HM; higher = larger share of this subpopulation than in DMSO controls; details: 10 µM; 24 h; SM minimal medium; subpopulation (auxotrophy): HM
# Method in brief: as §1
# [8] = tested on: Saccharomyces cerevisiae BY4741 SeMeCo community; test: z-score of subpopulation abundance vs DMSO median, subpopulation auxotrophic for HU; higher = larger share of this subpopulation than in DMSO controls; details: 10 µM; 24 h; SM minimal medium; subpopulation (auxotrophy): HU
# Method in brief: as §1
# [9] = tested on: Saccharomyces cerevisiae BY4741 SeMeCo community; test: z-score of subpopulation abundance vs DMSO median, subpopulation auxotrophic for UM; higher = larger share of this subpopulation than in DMSO controls; details: 10 µM; 24 h; SM minimal medium; subpopulation (auxotrophy): UM
# Method in brief: as §1
# [10] = tested on: Saccharomyces cerevisiae BY4741 SeMeCo community; test: z-score of subpopulation abundance vs DMSO median, subpopulation auxotrophic for HL; higher = larger share of this subpopulation than in DMSO controls; details: 10 µM; 24 h; SM minimal medium; subpopulation (auxotrophy): HL
# Method in brief: as §1
# [11] = tested on: Saccharomyces cerevisiae BY4741 SeMeCo community; test: z-score of subpopulation abundance vs DMSO median, subpopulation auxotrophic for HLM; higher = larger share of this subpopulation than in DMSO controls; details: 10 µM; 24 h; SM minimal medium; subpopulation (auxotrophy): HLM
# Method in brief: as §1
# [12] = tested on: Saccharomyces cerevisiae BY4741 SeMeCo community; test: z-score of subpopulation abundance vs DMSO median, subpopulation auxotrophic for LUM; higher = larger share of this subpopulation than in DMSO controls; details: 10 µM; 24 h; SM minimal medium; subpopulation (auxotrophy): LUM
# Method in brief: as §1
# [13] = tested on: Saccharomyces cerevisiae BY4741 SeMeCo community; test: z-score of subpopulation abundance vs DMSO median, subpopulation auxotrophic for HLUM; higher = larger share of this subpopulation than in DMSO controls; details: 10 µM; 24 h; SM minimal medium; subpopulation (auxotrophy): HLUM
# Method in brief: as §1
# [14] = tested on: Saccharomyces cerevisiae BY4741 SeMeCo community; test: mean cell size (pixel area) (pixels); higher = larger cells; details: 10 µM; 24 h; SM minimal medium
# Method in brief: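 A four-plasmid fluorescent Saccharomyces cerevisiae BY4741 community was tested; each plasmid complements one auxotrophy and carries a fluorescent marker. An overnight preculture at OD600 = 1.0 was diluted to OD600 = 0.3, and 70 µl was added to 384-well plates acoustically predosed with drug (final 10 µM) in SM medium for 24 h. Cells were fixed with paraformaldehyde and imaged by automated confocal microscopy, with analysis in Harmony. Mean cell pixel area per well is averaged over 3 replicates. Same SeMeCo high-content imaging drug screen: Selleck FDA-approved drugs at 10 µM, 24 h in SM medium, 384-well plates, 3 replicates.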
# [15] = tested on: Saccharomyces cerevisiae BY4741 SeMeCo community; test: z-score of subpopulation abundance vs DMSO median, subpopulation auxotrophic for HUM; higher = larger share of this subpopulation than in DMSO controls; details: 10 µM; 24 h; SM minimal medium; subpopulation (auxotrophy): HUM
# Method in brief: as §1
smiles,measurement,setting,value
CC[C@@H]1C(=O)OC[C@@H]1Cc1cncn1C [Pilocarpine HCl],z-score of prototroph abundance,[1],0.73
same,z-score of subpopulation abundance,[2],0.16
same,z-score of subpopulation abundance,[3],-0.55
same,z-score of subpopulation abundance,[4],0.8
same,z-score of subpopulation abundance,[5],-0.22
same,z-score of subpopulation abundance,[6],0.75
same,z-score of subpopulation abundance,[7],0.01
same,z-score of subpopulation abundance,[8],-0.93
same,z-score of subpopulation abundance,[9],-0.51
same,z-score of subpopulation abundance,[10],-0.15
same,z-score of subpopulation abundance,[11],-0.18
same,z-score of subpopulation abundance,[12],-0.76
same,z-score of subpopulation abundance,[13],-0.1
C=C1CC[C@@H]2[C@](C)(CO)[C@H](O)CC[C@@]2(C)[C@H]1C/C=C1\C=COC1=O [Dehydroandrographolide],mean cell size,[14],12.37 ± 0.086
CO[C@@H]1[C@@H](O[C@@H]2O[C@H](C)[C@@H](O[C@H]3C[C@@](C)(O)[C@@H](OC(=O)CC(C)C)[C@H](C)O3)[C@H](N(C)C)[C@H]2O)[C@@H](CC=O)C[C@@H](C)[C@@H](O)/C=C/C=C/C[C@@H](C)OC(=O)C[C@H]1O [Kitasamycin],mean cell size,[14],12.32 ± 0.037
CO[C@H]1/C=C/O[C@@]2(C)Oc3c(C)c(O)c4c(c3C2=O)C2=NC3(CCN(CC(C)C)CC3)NC2=C(NC(=O)/C(C)=C\C=C\[C@H](C)[C@H](O)[C@@H](C)[C@@H](O)[C@@H](C)[C@H](OC(C)=O)[C@@H]1C)C4=O [Rifabutin],mean cell size,[14],12.6 ± 0.21
CN(C)c1ccc(O)c2c1C[C@H]1C[C@H]3[C@H](N(C)C)C(O)=C(C(N)=O)C(=O)[C@@]3(O)C(O)=C1C2=O [Minocycline HCl],mean cell size,[14],12.2 ± 0.13
Cc1ccc(-c2ncc(Cl)cc2-c2ccc(S(C)(=O)=O)cc2)cn1 [Etoricoxib],mean cell size,[14],12.4 ± 0.17
same,z-score of prototroph abundance,[1],-0.04
same,z-score of subpopulation abundance,[2],0.57
same,z-score of subpopulation abundance,[4],-0.35
same,z-score of subpopulation abundance,[5],-0.52
same,z-score of subpopulation abundance,[6],0.07
same,z-score of subpopulation abundance,[7],-0.1
same,z-score of subpopulation abundance,[8],-0.51
same,z-score of subpopulation abundance,[9],0.52
same,z-score of subpopulation abundance,[10],-0.03
same,z-score of subpopulation abundance,[11],-0.16
same,z-score of subpopulation abundance,[12],-0.03
same,z-score of subpopulation abundance,[13],-0.24
CN(C)[C@@H]1C(O)=C(C(N)=O)C(=O)[C@@]2(O)C(O)=C3C(=O)c4c(O)ccc(Cl)c4[C@@](C)(O)[C@H]3C[C@@H]12 [Chlortetracycline HCl],mean cell size,[14],12.4 ± 0.2
COc1ccc2c(c1)C(=O)N(CCc1ccc(S(=O)(=O)NC(=O)NC3CCCCC3)cc1)C(=O)C2(C)C [Gliquidone],mean cell size,[14],12.5 ± 0.12
CN(C)[C@@H]1C(O)=C(C(N)=O)C(=O)[C@@]2(O)C(O)=C3C(=O)c4c(O)cccc4[C@@](C)(O)[C@H]3[C@H](O)[C@@H]12 [Oxytetracycline (Terramycin)],mean cell size,[14],12.87 ± 0.067
Cc1c(C)c2c(c(C)c1O)CC[C@@](C)(CCC[C@H](C)CCC[C@H](C)CCCC(C)C)O2 [Vitamin E],mean cell size,[14],12.2 ± 0.22
CC(=O)OCC1=C(C(=O)O)N2C(=O)[C@@H](NC(=O)CSC(=NC(C)C)NC(C)C)[C@H]2SC1 [Cefathiamidine],mean cell size,[14],12.3 ± 0.14
O=C1C(O)=C([C@H]2CC[C@H](c3ccc(Cl)cc3)CC2)C(=O)c2ccccc21 [Atovaquone],mean cell size,[14],12.39 ± 0.12
COc1ccc(C(C)=O)c(O)c1 [Paeonol],mean cell size,[14],12.4 ± 0.15
same,z-score of prototroph abundance,[1],-0.25
same,z-score of subpopulation abundance,[3],0.71
same,z-score of subpopulation abundance,[4],0.01
same,z-score of subpopulation abundance,[5],0.12
same,z-score of subpopulation abundance,[6],0.14
same,z-score of subpopulation abundance,[7],-0.35
same,z-score of subpopulation abundance,[8],0.44
same,z-score of subpopulation abundance,[9],0.01
same,z-score of subpopulation abundance,[10],-0.25
same,z-score of subpopulation abundance,[11],-0.22
same,z-score of subpopulation abundance,[12],-0.79
same,z-score of subpopulation abundance,[13],0.01
C[C@H]1[C@H](NC(=O)/C(=N\OC(C)(C)C(=O)O)c2csc(N)n2)C(=O)N1S(=O)(=O)O [Aztreonam],mean cell size,[14],12.5 ± 0.18
same,z-score of prototroph abundance,[1],-0.5
same,z-score of subpopulation abundance,[2],0.74
same,z-score of subpopulation abundance,[4],-0.29
same,z-score of subpopulation abundance,[5],0.39
same,z-score of subpopulation abundance,[7],0.36
same,z-score of subpopulation abundance,[8],-0.08
same,z-score of subpopulation abundance,[9],0.13
same,z-score of subpopulation abundance,[10],0.25
same,z-score of subpopulation abundance,[11],1.34
same,z-score of subpopulation abundance,[15],-0.1
same,z-score of subpopulation abundance,[12],0.97
same,z-score of subpopulation abundance,[13],0.34
C[C@H]1c2cccc(O)c2C(=O)C2=C(O)[C@]3(O)C(=O)C(C(N)=O)=C(O)[C@@H](N(C)C)[C@@H]3[C@@H](O)[C@@H]21 [Doxycycline],mean cell size,[14],12.1 ± 0.32
C[C@@H]1NC(=O)[C@@H](N)CNC(=O)[C@H](C2CCNC(=N)N2)NC(=O)/C(=C/NC(N)=O)NC(=O)[C@H](CNC(=O)CC(N)CCCN)NC1=O.N=C1NCC[C@H]([C@@H]2NC(=O)/C(=C/NC(N)=O)NC(=O)[C@H](CNC(=O)C[C@@H](N)CCCN)NC(=O)[C@H](CO)NC(=O)[C@@H](N)CNC2=O)N1 [Capreomycin Sulfate],mean cell size,[14],12.1 ± 0.22
CN1CCc2cc3c(cc2C(=O)Cc2ccc4c(c2C1)OCO4)OCO3 [Protopine],mean cell size,[14],12.2 ± 0.13
same,z-score of prototroph abundance,[1],-0.56
same,z-score of subpopulation abundance,[2],1.72
same,z-score of subpopulation abundance,[3],-0.67
same,z-score of subpopulation abundance,[4],0.05
same,z-score of subpopulation abundance,[5],1.45
same,z-score of subpopulation abundance,[6],1.78
same,z-score of subpopulation abundance,[8],-0.45
same,z-score of subpopulation abundance,[9],-0.23
same,z-score of subpopulation abundance,[10],1.17
same,z-score of subpopulation abundance,[15],0.19
same,z-score of subpopulation abundance,[12],1.38
same,z-score of subpopulation abundance,[13],0.9
CC(=O)O[C@H]1C[C@@]2(C)[C@@H](C[C@@H](O)[C@H]3[C@@]4(C)CC[C@@H](O)[C@@H](C)[C@@H]4CC[C@@]32C)/C1=C(\CCC=C(C)C)C(=O)O [Fusidine],mean cell size,[14],12.41 ± 0.032
O=C1c2cccc3c2[C@H](CCC3)CN1[C@@H]1CN2CCC1CC2 [Palonosetron],mean cell size,[14],12.2 ± 0.14
same,z-score of prototroph abundance,[1],-0.11
same,z-score of subpopulation abundance,[2],-0.81
same,z-score of subpopulation abundance,[3],-0.35
same,z-score of subpopulation abundance,[4],-0.77
same,z-score of subpopulation abundance,[5],-0.39
same,z-score of subpopulation abundance,[7],-0.24
same,z-score of subpopulation abundance,[8],-0.06
same,z-score of subpopulation abundance,[11],-0.49
same,z-score of subpopulation abundance,[15],0.12
same,z-score of subpopulation abundance,[13],-0.4
